Article PMC12350791

What was measured:
Actin, cytoplasmic 1 = Actin, cytoplasmic 1 (UniProt P60709); assay: cross-linking mass spectrometry
[1] = molecular target: DNA replication licensing factor MCM5 (UniProt P33992); assay: cross-linking mass spectrometry
[2] = molecular target: Acidic leucine-rich nuclear phosphoprotein 32 family member B (UniProt Q92688); assay: cross-link between two proteins; cross-linking mass spectrometry
Ankyrin-1 = Ankyrin-1 (UniProt P16157); assay: as above
[3] = molecular target: Centrosomal protein of 85 kDa (UniProt Q6P2H3); assay: as above
[4] = molecular target: Heterogeneous nuclear ribonucleoprotein K (UniProt P61978); assay: as above
Filamin-C = Filamin-C (UniProt Q14315); assay: as above
[5] = molecular target: Heterogeneous nuclear ribonucleoprotein A/B (UniProt Q99729); assay: as above
[6] = molecular target: Heterogeneous nuclear ribonucleoprotein M (UniProt P52272); assay: as above
[7] = molecular target: Leucine--tRNA ligase, cytoplasmic (UniProt Q9P2J5); assay: as above
Plastin-1 = Plastin-1 (UniProt Q14651); assay: as above
[8] = molecular target: Platelet-activating factor acetylhydrolase IB subunit alpha1 (UniProt Q15102); assay: as above
[9] = molecular target: Splicing factor 3B subunit 3 (UniProt Q15393); assay: as above
Tubulin alpha-4A chain = Tubulin alpha-4A chain (UniProt P68366); assay: as above
Tubulin beta-2B chain = Tubulin beta-2B chain (UniProt Q9BVA1); assay: as above
Tubulin beta-4B chain = Tubulin beta-4B chain (UniProt P68371); assay: as above
Zincore component SEPHS1 = Zincore component SEPHS1 (UniProt P49903); assay: as above
[10] = molecular target: Heterogeneous nuclear ribonucleoproteins C1/C2 (UniProt P07910); assay: cross-link between two proteins; affinity purification or IP with mass spectrometry; cross-linking mass spectrometry
[11] = molecular target: Heterogeneous nuclear ribonucleoprotein F (UniProt P52597); assay: as above
[12] = molecular target: RNA binding motif protein, X-linked-like-1 (UniProt Q96E39); assay: as above

Question: With Formin-like protein 1, O95466 as the substance, how does the “listed as a hit” value (Actin, cytoplasmic 1) read?
Answer: yes

Question: With “DNA replication licensing factor MCM4, P33991” as the substance, how does the “listed as a hit” value [1] read?
Answer: yes

Question: “Acidic leucine-rich nuclear phosphoprotein 32 family member A, P39687” was tested. Which “listed as a hit” value [2] did it give?
Answer: yes

Question: For “Spectrin alpha chain, erythrocytic 1, P02549”, which “listed as a hit” value (Ankyrin-1) is on record?
Answer: yes

Question: What does the source list for Heat shock protein HSP 90-beta, P08238?
Answer: listed as a hit [3]: yes; listed as a hit [4]: yes

Question: With Filamin-B, O75369 as the substance, how does the “listed as a hit” value (Filamin-C) read?
Answer: yes

Question: How did the “listed as a hit” value [5] turn out when “Heterogeneous nuclear ribonucleoprotein A1, P09651” was run?
Answer: yes

Question: How did the “listed as a hit” value [6] turn out when Matrin-3, P43243 was run?
Answer: yes

Question: For “Isoleucine--tRNA ligase, cytoplasmic, P41252”, which “listed as a hit” value [7] is on record?
Answer: yes

Question: Plastin-2, P13796 was tested. Which “listed as a hit” value (Plastin-1) did it give?
Answer: yes

Question: For “Platelet-activating factor acetylhydrolase IB subunit alpha2, P68402”, which “listed as a hit” value [8] is on record?
Answer: yes

Question: Which “listed as a hit” value [9] does the source give for Splicing factor 3B subunit 2, Q13435 here?
Answer: yes

Question: Stathmin, P16949 was tested. Which “listed as a hit” value (Tubulin alpha-4A chain) did it give?
Answer: yes

Question: For Tubulin alpha-1C chain, Q9BQE3, which “listed as a hit” value (Tubulin beta-2B chain) is on record?
Answer: yes

Question: With Elongation factor 1-alpha 1, P68104 as the substance, how does the “listed as a hit” value (Tubulin beta-4B chain) read?
Answer: yes

Question: Which results are given for “Heterogeneous nuclear ribonucleoprotein D-like, O14979”?
Answer: listed as a hit (Zincore component SEPHS1): yes; listed as a hit [10]: yes

Question: Which “listed as a hit” value [11] does the source give for “Heterogeneous nuclear ribonucleoproteins C1/C2, P07910” here?
Answer: yes

Question: What about the “listed as a hit” value [12] of the same substance?
Answer: yes
